17 compounds from PubChem BioAssay can be followed below.

SMILES strings stand for the structures. Calls of active or inactive are those of the source.

The target of one test is Albumin (Bos taurus) (UniProt P02769). The experiment in a line: compounds binding labelled BSA control protein – biochemical, small-molecule microarray, Alexa647 label, 635/667 nm fluorescence, artefact control for SMM control protein annotation, profiling panel (AID 1118).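 Note: score merges 667 nm emission intensity and signal-to-noise per printed compound spot.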 The note with it: BSA-A647 binding, fluorescence 635 nm, higher = more signal.
A short description of test [1]: probe aXIP binding to arrayed compounds – biochemical, NeuroSMM set, 635/667 nm fluorescence, primary screen (AID 1119).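 Note: probe is the protein aXip251-270 applied at 1 µg/mL to compound-printed slides; binding of probe to printed compounds measured as 667 nm fluorescence plus signal to noise.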 The note with it: small-molecule microarray, higher = more signal, called active from +8 up or from −8 down.
Test [2] is described as follows: probe aNOTCH3 binding on compound microarray – biochemical, small-molecule microarray, 635/667 nm fluorescence, primary screen (AID 1120).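 Note: probe is a biotin-tagged antibody raised against NOTCH3 rather than NOTCH3 protein; score merges spot fluorescence near 667 nm with spot signal to noise.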 To be noted: higher = more signal.
The nature of test [3]: probe aNOTCH2 binding on compound microarray – biochemical, small-molecule microarray, 635/667 nm fluorescence, primary screen (AID 1121).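 Note: score merges feature fluorescence read at 667 nm with its signal to noise.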 To be noted: higher = more signal.
The target in test [4] is Carbonic anhydrase 2 (Homo sapiens) (UniProt P00918). The experiment in a line: compounds binding carbonic anhydrase 2 – biochemical, small-molecule microarray, Alexa647-labelled CAII, profiling panel (AID 1122). To be noted: CAII-A647 binding fluorescence, higher = more signal.
Test [5] is described as follows: COS7 lysate on small-molecule microarray, probe aHis, 635 nm (AID 1123).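 Note: z-score combines 667nm fluorescence intensity with signal-to-noise per printed compound spot.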 The note with it: COS7 cell lysate, fluorescence, higher = more signal.
The nature of test [6]: probe aLAP1 signal on lysate-treated microarray – cell lysate, small-molecule microarray, COS7 lysate, primary screen (AID 1124).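 Note: lysate comes from COS7 cells expressing LAP1 and is applied at 0.3 µg/mL; score merges spot fluorescence near 667 nm with signal-to-noise over triplicate slides.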 To be noted: probe aLAP1, fluorescence, higher = more signal.
A further test has as its system Sam68 (KHDRBS1). The test can be described thus: compounds binding KHDRBS1 protein – biochemical, small-molecule microarray, 635 nm fluorescence, primary screen (AID 1125).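 Note: score merges 667 nm channel intensity with signal to noise over triplicate slides.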 The note with it: higher = more signal.
Test [7] deals with Chordin-like protein 2 (CHRDL2). The test can be described thus: compounds binding chordin-like 2 – biochemical, small-molecule microarray, 635 nm fluorescence, primary screen (AID 1126).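 Note: printed compound slides probed with Chrdl2 protein at 4 µg/mL for 1 h at 4 C; score merges 667 nm emission intensity with signal to noise over three replicate slides.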 To be noted: fluorescence 635 nm, higher = more signal.
Test [8] addresses Concanavalin-A (Canavalia ensiformis) (UniProt P02866). The test can be described thus: compounds binding concanavalin A lectin – biochemical, small-molecule microarray, Alexa647 label, 635 nm, artefact control for SMM control protein annotation, primary screen (AID 1127).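 Note: z combines 667 nm emission intensity with signal-to-noise across three replicate slides.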 To be noted: ConA-A647 binding fluorescence, higher = more signal.

Concanavalin-A (Canavalia ensiformis), sequence (P02866 whole entry, looked up): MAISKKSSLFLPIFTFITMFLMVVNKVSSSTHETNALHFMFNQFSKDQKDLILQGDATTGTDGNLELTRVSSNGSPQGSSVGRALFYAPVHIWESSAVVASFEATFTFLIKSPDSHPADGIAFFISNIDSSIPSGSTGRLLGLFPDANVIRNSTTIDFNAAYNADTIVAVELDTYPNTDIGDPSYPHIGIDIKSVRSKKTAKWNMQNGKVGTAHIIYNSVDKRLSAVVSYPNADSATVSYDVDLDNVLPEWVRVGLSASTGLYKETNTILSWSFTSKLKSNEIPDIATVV
Albumin (Bos taurus), sequence (P02769 whole entry, looked up): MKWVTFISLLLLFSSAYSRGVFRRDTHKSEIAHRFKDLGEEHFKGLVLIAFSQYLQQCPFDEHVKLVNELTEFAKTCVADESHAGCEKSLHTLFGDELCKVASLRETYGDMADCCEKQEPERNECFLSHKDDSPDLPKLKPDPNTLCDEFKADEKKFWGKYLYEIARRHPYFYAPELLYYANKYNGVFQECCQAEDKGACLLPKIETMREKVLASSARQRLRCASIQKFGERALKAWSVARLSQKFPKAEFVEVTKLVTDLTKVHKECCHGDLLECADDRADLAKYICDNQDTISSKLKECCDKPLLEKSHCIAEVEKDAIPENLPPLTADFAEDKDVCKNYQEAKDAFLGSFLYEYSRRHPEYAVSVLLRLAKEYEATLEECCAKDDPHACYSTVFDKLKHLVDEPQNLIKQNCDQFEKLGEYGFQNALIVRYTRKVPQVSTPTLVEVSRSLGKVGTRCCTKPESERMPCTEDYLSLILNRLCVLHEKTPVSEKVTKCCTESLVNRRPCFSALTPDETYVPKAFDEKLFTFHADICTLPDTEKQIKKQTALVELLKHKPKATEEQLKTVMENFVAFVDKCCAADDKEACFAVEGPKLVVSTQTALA

For `CCOC(=O)C1=CC[C@@H](c2ccccc2)N(S(=O)(=O)C[Si](C)(C)C)[C@H]1c1ccccc1`, the composite z-score with Albumin (Bos taurus) was 0.873; in [2], 0.138; in [3] it was -0.0079; in [4], 0.605; in test [5], 1.27; in test [6], -0.203. Moreover, the composite z-score worked out at 1.34 in the test with Sam68 (KHDRBS1), 0.302 in test [7] and 1.02 in [8]. For the same compound, the composite Z-score in test [1] is -0.17 (inactive).
With `O=C1NC(=O)C2C1C=CC(C(O)c1ccc(F)cc1)N2Nc1ccccn1` (stereo not given), the composite z-score with Albumin (Bos taurus) was 0.691; in test [2] it was -0.004; in test [3] it was -0.0771; in test [4], 0.831; in test [5] it was 2.77; in test [6] it was -0.393. In addition, the composite z-score with Sam68 (KHDRBS1) is -0.288; in [7] it was 0.317; in [8], 0.356. Further, in test [1], the composite Z-score is -0.531 (inactive).
Take `CN(C)CCCC[C@@H]1NC(=O)[C@H]2C[C@@H](C(=O)O)[C@@H](c3cccc(OCCO)c3)N2C1=O`: the composite z-score with Albumin (Bos taurus) is -0.468; in test [2] it was 0.601; in test [3] it was 0.124; in test [4], 0.816; in test [5], 0.699; in [6] it was 0.0206. Besides, the figures for the composite z-score (in the test with Sam68 (KHDRBS1); in test [7]; in [8]) were 0.524, 0.941 and 0.931, respectively. Moreover, the composite Z-score in test [1] is 0.666 (inactive).
On to `COCCOC(=O)N1C(=O)[C@@]2(c3ccccc31)[C@H](C(=O)N1CCCCCCC1)[C@H]1C(=O)O[C@H](c3ccccc3)[C@H](c3ccccc3)N1[C@@H]2c1ccc(O)cc1`, for which the composite z-score with Albumin (Bos taurus) is 0.816; in test [2], 2; in test [3] it was 0.95; in [4], 0.608; in [5] it was 3.97; in test [6], 2.11. Also, the figures for the composite z-score (in the test on Sam68 (KHDRBS1); in [7]; in test [8]) were 1.3, 1.41 and 1.03, respectively. For the same compound, the composite Z-score in [1] is 4.39 (inactive).
`C#CCN(C/C=C/c1ccccc1)[C@H](CO[Si](C)(C)C(C)(C)C)c1ccccc1`: the composite z-score is 0.491 in the test with Albumin (Bos taurus); -0.125 in [2]; -0.229 in test [3]; -0.33 in [4]; -0.0873 in [5]; 0.0021 in test [6]. For the same compound, the composite z-score in the test with Sam68 (KHDRBS1) is 0.102; in [7] it was -0.167; in test [8], -0.111. Besides, the composite Z-score in [1] was -0.12 (inactive).
On to `COC(=O)[C@@]1(Cc2ccc(F)cc2)[C@H]2c3cc(C(=O)N(C)C)n(CCN4CCOCC4)c3C[C@H]2CN1C(=O)c1ccccc1`, for which the composite z-score with Albumin (Bos taurus) came to 0.851; in [2] it was 0.296; in test [3] it was 0.739; in test [4], 0.39; in test [5], 2.08; in [6], 0.0192. Also, the composite z-score in the test with Sam68 (KHDRBS1) was -0.0247; in test [7] it was -0.361; in [8], 0.618. Moreover, in [1], the composite Z-score was -0.34 (inactive).
Turning to `C=CCC(OC(C)=O)[C@@H]1[C@@H](N(Cc2ccc(-c3cccc(C(F)(F)F)c3)o2)C(=O)Cc2ccc(F)cc2)c2cc(OCCCO)ccc2N1C(=O)c1ccc2ccccc2n1` (stereo not given in full), the composite z-score with Albumin (Bos taurus) is 0.671; in test [2], 0.228; in test [3], -0.0664; in [4], -0.0261; in test [5] it was 0.27; in [6], -0.0949. The composite z-score with Sam68 (KHDRBS1) is 0.388; in [7] it was 0.353; in test [8] it was -2.02. Moreover, in test [1], the composite Z-score was 0.272 (inactive).
Take `N[C@@H](Cc1ccccc1)Cn1cc(C2(O)CCCCC2)nn1`: the composite z-score with Albumin (Bos taurus) was -0.052; in [2], -0.014; in [3], -0.14; in test [4], -0.29; in [5] it was 0.451; in test [6], 0.0682. Also, the composite z-score in the test with Sam68 (KHDRBS1) stood at 0.525; in test [7] it was 0.0155; in test [8], 0.88. Besides, the composite Z-score in test [1] was -0.116 (inactive).
Take `CC(C)C[C@@H]1NC(=O)[C@@]23C(=O)N[C@@H](Cc4ccccc4)C2[C@H](C)[C@@]2(C)O[C@H]2C3/C=C/C/C=C\CNC(=O)[C@@H](CC(C)C)NC1=O` (stereo not given in full): the composite z-score in the test with Albumin (Bos taurus) is 0.757; in [2], -0.0311; in [3], -0.167; in test [4], 0.599; in test [5], 0.925; in test [6], 0.285. For the same compound, the composite z-score in the test on Sam68 (KHDRBS1) was 1.3; in test [7] it was 0.732; in [8] it was -1.14. Besides, the composite Z-score in test [1] was 0.183 (inactive).
Turning to `COCCOC(=O)N1C(=O)[C@@]2(c3ccccc31)[C@H](c1ccc(OCCO)cc1)N1[C@H](c3ccccc3)[C@H](c3ccccc3)OC(=O)[C@H]1[C@@H]2C(=O)N1CCN(c2ncccn2)CC1`, the composite z-score with Albumin (Bos taurus) amounted to 0.0718; in [2], 0.146; in test [3] it was 0.0248; in test [4] it was 0.351; in [5], 1.78; in test [6] it was 0.282. For the same compound, the values for the composite z-score (in the test on Sam68 (KHDRBS1); in [7]; in test [8]) were 1.3, 0.756 and 1.1, respectively. Moreover, in test [1], the composite Z-score is -0.216 (inactive).
As to `COc1ccc(CCNC(=O)[C@@H]2c3ccccc3C(=O)N(CC34CC5CC(CC(C5)C3)C4)[C@H]2c2ccc(CO)cc2)cc1`, the composite z-score in the test with Albumin (Bos taurus) was 0.764; in [2], 0.0206; in [3] it was -0.132; in test [4] it was 0.539; in test [5], 1.7; in test [6] it was -0.0344. The figures for the composite z-score (with Sam68 (KHDRBS1); in test [7]; in test [8]) were 1.22, 0.23 and 1.11, respectively. In addition, the composite Z-score in test [1] was -0.422 (inactive).
Regarding `O=C1NC(=O)C2C1C=CC(C(O)c1cccc(O)c1)N2Nc1ccc(Cl)cc1Cl` (stereo not given), the composite z-score with Albumin (Bos taurus) is 0.33; in test [2], -0.0043; in [3], 0.0592; in test [4], 0.757; in test [5] it was 1.4; in test [6] it was -0.452. In addition, the composite z-score in the test on Sam68 (KHDRBS1) was -1.81; in [7], -0.474; in test [8], -0.0019. For the same compound, the composite Z-score in test [1] was -0.136 (inactive).
Take `COc1ccc(CC[C@H](O)c2cccc(OCC(=O)OC(C)(C)C)c2)cc1`: the composite z-score in the test with Albumin (Bos taurus) is 0.625; in [2], -0.0014; in test [3] it was -0.0876; in test [4], 0.29; in [5] it was 1.34; in test [6], 0.341. Besides, the composite z-score was found to be 1.33 in the test on Sam68 (KHDRBS1), 0.723 in test [7] and 1.2 in [8]. Also, the composite Z-score in test [1] was 0.0178 (inactive).
Turning to `COc1ccccc1CN1C(=O)c2ccccc2[C@@H](C(=O)NCCCN(C)C)[C@@H]1c1ccc(CO)cc1`, the composite z-score is 0.303 in the test with Albumin (Bos taurus); -0.2 in test [2]; -0.152 in test [3]; 0.733 in test [4]; -0.171 in test [5]; 0.323 in [6]. Further, the values for the composite z-score (with Sam68 (KHDRBS1); in test [7]; in [8]) were -2.03, 0.288 and 0.343, respectively. Besides, the composite Z-score in [1] was 0.0241 (inactive).
With `CC(C)CNC(=O)[C@@H]1c2ccccc2C(=O)N(Cc2ccccc2Cl)[C@H]1c1ccc(CO)cc1`, the composite z-score in the test with Albumin (Bos taurus) is -0.261; in test [2], -0.212; in test [3], -0.0404; in test [4], 0.687; in test [5] it was 1.57; in [6], 0.397. Besides, the composite z-score in the test with Sam68 (KHDRBS1) was -0.537; in test [7], -0.686; in test [8], -1.68. For the same compound, the composite Z-score in test [1] was 0.191 (inactive).
For the compound `COC(=O)[C@@]1(Cc2ccc(OC)cc2)[C@H]2c3cc(C(=O)N4CCCC4)n(CCc4ccc(OC)c(Br)c4)c3C[C@H]2CN1C(=O)c1ccccc1`, the composite z-score with Albumin (Bos taurus) was 1.01; in [2] it was 0.0305; in test [3] it was 0.162; in test [4] it was 0.895; in [5], 2.78; in test [6], 1.11. In addition, the values for the composite z-score (with Sam68 (KHDRBS1); in test [7]; in test [8]) were 0.251, 0.257 and -0.234, respectively. Further, in test [1], the composite Z-score was -0.004 (inactive).
On to `COCCn1c(C(=O)N2CCCC2)cc2c1C[C@H]1CN(C(=O)c3ccccc3)[C@@](Cc3ccccc3)(C(=O)OC)[C@@H]21`, for which the composite z-score with Albumin (Bos taurus) was 1.03; in test [2], 0.676; in [3], 0.6; in [4], 0.676; in test [5] it was 3.14; in test [6], 0.403. Further, the composite z-score in the test with Sam68 (KHDRBS1) was 1.29; in [7], -0.133; in test [8], 1.11. Also, the composite Z-score in test [1] is 0.239 (inactive).
